Experimental findings from PubChem BioAssay (EPA / NIEHS) are described below.

Holding throughout (conditions): mRNA level, 48 h; actives raise or lower the signal
Read-out in test [1]: CFLAR gene, CFLAR (gene 8837)
The test is described as follows: LTEA_HepaRG_CFLAR: Life Technologies and Expression Analysis (LTEA) Assay for CFLAR gene using HepaRG (AID 2283455). The procedure, abridged:
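Differentiated HepaRG cells in serum-free induction medium were exposed 48 h in duplicate to eight half-log concentrations up to 100 uM in 0.5% DMSO; mRNA measured by TaqMan qRT-PCR, normalized to ACTB, GAPDH, POLR2A; bidirectional fitting versus DMSO.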

Read-out in test [2]: Forkhead box O1 (FOXO1), FOXO1 (gene 2308)
Nature of the test: LTEA_HepaRG_FOXO1: Life Technologies and Expression Analysis (LTEA) Assay for Forkhead box O1 (FOXO1) using HepaRG (AID 2283456). The procedure, abridged:
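Differentiated HepaRG cells, in serum-free induction medium with 0.5% DMSO, exposed 48 h in duplicate to 8-point half-log series from 100 uM. FOXO1 mRNA measured by TaqMan qRT-PCR, normalized to ACTB, GAPDH, POLR2A; bidirectional fit versus DMSO.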

Read-out in test [3]: growth arrest and DNA damage 45 (GADD45A), GADD45A (gene 1647)
The test is described as follows: LTEA_HepaRG_GADD45A: Life Technologies and Expression Analysis (LTEA) Assay for growth arrest and DNA damage 45 (GADD45A) using HepaRG (AID 2283458). The procedure, abridged: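 Differentiated HepaRG cells exposed 48 h in serum-free induction medium to 8 concentrations, top 100 uM in half-log steps, 0.5% DMSO. GADD45A mRNA quantified by qRT-PCR, normalized to ACTB, GAPDH and POLR2A; bidirectional fit versus DMSO.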

Read-out in test [4]: Forkhead box O3 (FOXO3), FOXO3 (gene 2309)
Nature of the test: LTEA_HepaRG_FOXO3: Life Technologies and Expression Analysis (LTEA) Assay for Forkhead box O3 (FOXO3) using HepaRG (AID 2283459). The method, boiled down:
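Differentiated human HepaRG cells, 48 h post-plating, exposed in duplicate for 48 h in serum-free induction medium; 8-point half-log series from 100 uM in 0.5% DMSO. FOXO3 mRNA by TaqMan qRT-PCR, normalized to ACTB/GAPDH/POLR2A; bidirectional fit versus DMSO.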

Read-out in test [5]: ABC Transporter (ABCB1), ABCB1 (gene 5243)
Nature of the test: LTEA_HepaRG_ABCB1: Life Technologies and Expression Analysis (LTEA) Assay for ABC Transporter (ABCB1) using HepaRG (AID 2283460). The method, boiled down:
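HepaRG cells exposed in duplicate for 48 h in serum-free induction medium to eight half-log concentrations up to 100 uM in 0.5% DMSO. ABCB1 mRNA quantified by qRT-PCR, normalised to ACTB, GAPDH and POLR2A; fitted bidirectionally versus DMSO.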

Read-out in test [6]: growth arrest and DNA damage 45 (GADD45B), GADD45B (gene 4616)
Nature of the test: LTEA_HepaRG_GADD45B: Life Technologies and Expression Analysis (LTEA) Assay for growth arrest and DNA damage 45 (GADD45B) using HepaRG (AID 2283461). The procedure, abridged:
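Transcript level quantified by Fluidigm TaqMan qRT-PCR with three housekeeping genes for normalization, analyzed for up- or down-regulation against 0.5% DMSO. HepaRG cultures dosed 48 h at eight half-log concentrations up to 100 uM, duplicates.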

Read-out in test [7]: ABC Transporter (ABCC3), ABCC3 (gene 8714)
Nature of the test: LTEA_HepaRG_ABCC3: Life Technologies and Expression Analysis (LTEA) Assay for ABC Transporter (ABCC3) using HepaRG (AID 2283462). The procedure, abridged:
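Transcript level by TaqMan qRT-PCR, normalised to three housekeeping genes, fitted in both directions relative to vehicle. Chemicals tested in duplicate at eight half-log concentrations up to 100 uM for 48 h on HepaRG cells (0.5% DMSO).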

Read-out in test [8]: ABC Transporter (ABCB11), ABCB11 (gene 8647)
The test is described as follows: LTEA_HepaRG_ABCB11: Life Technologies and Expression Analysis (LTEA) Assay for ABC Transporter (ABCB11) using HepaRG (AID 2283463). The procedure, abridged:
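Differentiated human HepaRG cells in serum-free induction medium, dosed in duplicate for 48 h. Eight-point half-log series from 100 uM in 0.5% DMSO; ABCB11 mRNA by qRT-PCR, normalized to ACTB, GAPDH, POLR2A, fitted bidirectionally versus DMSO.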

Read-out in test [9]: ABC Transporter (ABCC2), ABCC2 (gene 1244)
The test is described as follows: LTEA_HepaRG_ABCC2: Life Technologies and Expression Analysis (LTEA) Assay for ABC Transporter (ABCC2) using HepaRG (AID 2283464). The method, boiled down: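 Endpoint is ABCC2 transcript level from qRT-PCR, normalized to three housekeeping genes and fitted bidirectionally relative to DMSO. Human HepaRG cells received test chemical for 48 h at up to 100 uM (8 points, half-log steps, 0.5% DMSO), duplicate wells.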

Read-out in test [10]: Broad substrate specificity ATP-binding cassette transporter ABCG2 (Homo sapiens) (UniProt Q9UNQ0)
The test is described as follows: LTEA_HepaRG_ABCG2: Life Technologies and Expression Analysis (LTEA) Assay for ABC Transporter (ABCG2) using HepaRG (AID 2283465). The procedure, abridged: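 Differentiated HepaRG cells were exposed for 48 h in serum-free induction medium to 8 half-log concentrations, top 100 uM, in 0.5% DMSO. ABCG2 mRNA was measured by qRT-PCR, normalized to ACTB, GAPDH and POLR2A, with bidirectional fitting versus DMSO.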

Read-out in test [11]: ATP-citrate lyase (ACLY), ACLY (gene 47)
Nature of the test: LTEA_HepaRG_ACLY: Life Technologies and Expression Analysis (LTEA) Assay for ATP-citrate lyase (ACLY) using HepaRG (AID 2283466). The procedure, abridged:
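Differentiated HepaRG cells exposed 48 h in serum-free induction medium to eight half-log concentrations up to 100 uM in 0.5% DMSO, duplicates. Transcript measured by Fluidigm TaqMan qRT-PCR, normalized to ACTB, GAPDH, POLR2A; bidirectional fit versus DMSO.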

Read-out in test [12]: Peroxisomal acyl-coenzyme A oxidase 1 (ACOX1) gene, ACOX1 (gene 51)
The test is described as follows: LTEA_HepaRG_ACOX1: Life Technologies and Expression Analysis (LTEA) Assay for Peroxisomal acyl-coenzyme A oxidase 1 (ACOX1) gene using HepaRG (AID 2283467). The procedure, abridged:
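HepaRG cells, plated 48 h then switched to serum-free induction medium, were exposed in duplicate for 48 h to 8-point half-log concentrations up to 100 uM in 0.5% DMSO. ACOX1 mRNA was measured by qRT-PCR, normalized to ACTB/GAPDH/POLR2A, and fitted bidirectionally versus DMSO.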

Read-out in test [13]: Alkaline Phosphatase, Placental (ALPP) gene, ALPP (gene 250)
Nature of the test: LTEA_HepaRG_ALPP: Life Technologies and Expression Analysis (LTEA) Assay for Alkaline Phosphatase, Placental (ALPP) gene using HepaRG (AID 2283468). The procedure, abridged: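 ALPP transcript level, measured by qRT-PCR and normalized to three housekeeping genes (ACTB, GAPDH, POLR2A), after 48 h dosing of differentiated HepaRG in serum-free induction medium. Top concentration 100 uM with half-log dilutions (8 points, 0.5% DMSO, duplicates); bidirectional fitting relative to DMSO.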

Read-out in test [14]: Bcl-2 (BAD) gene, BAD (gene 572)
Nature of the test: LTEA_HepaRG_BAD: Life Technologies and Expression Analysis (LTEA) Assay for Bcl-2 (BAD) gene using HepaRG (AID 2283469). The method, boiled down: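 Differentiated HepaRG cells were exposed in duplicate in 0.5% DMSO for 48 h to eight-point half-log concentrations up to 100 uM. BAD mRNA was measured by Fluidigm TaqMan qRT-PCR, normalized to ACTB, GAPDH and POLR2A, and fitted bidirectionally against DMSO.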

Read-out in test [15]: Bcl-2 (BAX) gene, BAX (gene 581)
The test is described as follows: LTEA_HepaRG_BAX: Life Technologies and Expression Analysis (LTEA) Assay for Bcl-2 (BAX) gene using HepaRG (AID 2283470). The procedure, abridged: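 Differentiated HepaRG cells exposed 48 h in serum-free induction medium, eight half-log concentrations from 100 uM, in duplicate, 0.5% DMSO vehicle. BAX mRNA by TaqMan qRT-PCR, normalised to ACTB, GAPDH and POLR2A.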

Read-out in test [16]: adenosine kinase (ADK) gene, ADK (gene 132)
The test is described as follows: LTEA_HepaRG_ADK: Life Technologies and Expression Analysis (LTEA) Assay for adenosine kinase (ADK) gene using HepaRG (AID 2283471). The procedure, abridged:
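ADK expression quantified by qRT-PCR, normalised to three housekeeping genes, after 48 h exposure of HepaRG cells to eight concentrations (top 100 uM, half-log steps, duplicate, 0.5% DMSO). Up- or down-regulation fitted relative to vehicle.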

Read-out in test [17]: Alpha-fetoprotein (AFP) gene, AFP (gene 174)
Nature of the test: LTEA_HepaRG_AFP: Life Technologies and Expression Analysis (LTEA) Assay for Alpha-fetoprotein (AFP) gene using HepaRG (AID 2283472). The procedure, abridged:
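Differentiated human HepaRG cells exposed 48 h in serum-free induction medium, 8-point half-log series from 100 uM in 0.5% DMSO, duplicate. AFP mRNA by qRT-PCR, normalized to ACTB, GAPDH, POLR2A; bidirectional fit vs DMSO.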

Read-out in a further test: BCL2L11 (gene 10018)
Nature of the test: LTEA_HepaRG_BCL2L11: Life Technologies and Expression Analysis (LTEA) Assay for Bcl-2 (BCL2L11) gene using HepaRG (AID 2283473). The method, boiled down: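 BCL2L11 transcript levels are measured by Fluidigm qRT-PCR, normalized to three housekeeping genes. HepaRG cultures were plated 48 h, then treated 48 h with test chemical (top 100 uM, half-log, 0.5% DMSO vehicle); curves were fitted bidirectionally against DMSO.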

Read-out in test [18]: Apolipoprotein A-V (APOA5) gene, APOA5 (gene 116519)
The test is described as follows: LTEA_HepaRG_APOA5: Life Technologies and Expression Analysis (LTEA) Assay for Apolipoprotein A-V (APOA5) gene using HepaRG (AID 2283474). The procedure, abridged: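 APOA5 transcript levels were quantified by qRT-PCR, normalized to three housekeeping genes, after 48 h chemical treatment of HepaRG cells (8 points, 100 uM maximum, half-log steps, 0.5% DMSO). Curves fitted in both directions against vehicle.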

Active and inactive are the calls of the source. The calls were made as follows: active = hit-call score of the fitted dose curve at least 0.9, where 1 is the maximum; inactive = score below 0.9.

Chain of Broad substrate specificity ATP-binding cassette transporter ABCG2 (Homo sapiens) (Q9UNQ0 whole entry, looked up): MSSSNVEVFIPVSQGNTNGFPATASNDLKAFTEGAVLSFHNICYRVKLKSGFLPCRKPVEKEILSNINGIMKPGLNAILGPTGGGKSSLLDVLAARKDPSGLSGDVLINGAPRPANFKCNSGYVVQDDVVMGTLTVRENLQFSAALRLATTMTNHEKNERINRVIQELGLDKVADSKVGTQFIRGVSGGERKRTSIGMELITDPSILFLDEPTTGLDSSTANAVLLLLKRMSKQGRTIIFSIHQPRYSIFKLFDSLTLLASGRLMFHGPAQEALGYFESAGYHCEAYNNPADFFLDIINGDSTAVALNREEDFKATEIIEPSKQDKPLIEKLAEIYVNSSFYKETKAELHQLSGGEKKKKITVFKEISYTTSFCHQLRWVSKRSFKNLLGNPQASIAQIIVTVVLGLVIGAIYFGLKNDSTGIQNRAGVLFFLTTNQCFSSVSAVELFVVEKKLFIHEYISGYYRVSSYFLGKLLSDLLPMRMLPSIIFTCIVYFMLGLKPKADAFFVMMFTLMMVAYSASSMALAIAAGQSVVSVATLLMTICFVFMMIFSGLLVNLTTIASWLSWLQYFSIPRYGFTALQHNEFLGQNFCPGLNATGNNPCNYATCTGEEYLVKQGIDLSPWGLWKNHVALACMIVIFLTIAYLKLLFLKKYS

As for `CCCCCCCCOc1ccc(C(=O)c2ccccc2)c(O)c1`, the call in test [1], in test [2], in [3], in test [4], in [5] and in [6] was inactive. The molecule was classed as inactive in test [7], in [8], in test [9], in test [10], in [11] and in [12]. Besides, the molecule was called inactive (in test [13]; in [14]; in test [15]; in test [16]; in test [17]; in the test with BCL2L11 (gene 10018)). Also, in test [18], the molecule was called inactive.
As to `CCN(CC)C(=O)c1cc(S(=O)(=O)Cc2ccccc2)c(N2CCC(c3ccccc3)CC2)cc1N(CC)CCN(C)C`, the result in test [1], in test [2], in test [3], in [4], in test [6] and in test [8] was inactive. The molecule was called inactive in test [10], in test [14], in test [15] and in test [17]. For the same molecule, the AC50 is 35.1 µM (active) in test [5]; 31 µM (active) in test [7]; 30.8 µM (active) in [9]; 4.57 µM (active) in test [11]; 32.7 µM (active) in test [12]; 31.5 µM (active) in [13]. Moreover, the concentration at half-maximal activity (AC50) with BCL2L11 (gene 10018) is 25.7 µM (active); in test [18], 29.2 µM (active).
For `Clc1cc(Cl)c2c(c1)N=C1CCCCCN1C2`, the molecule was called inactive in [1], in test [2], in [3], in test [4], in test [5] and in [7]. Moreover, the call in test [8], in test [9], in test [10], in test [11], in [12] and in test [13] was inactive. The molecule was called inactive (in test [14]; in [15]; in test [16]; with BCL2L11 (gene 10018); in [18]). Further, the figures for the AC50 in test [6] and in [17] were 6.31 µM (active) and 25 µM (active), respectively.

As usually defined, the AC50 is the concentration giving half of the maximal activity seen.
